# Source: PubChem BioAssay AID463173 (ICCB-Longwood Screening Facility, Harvard Medical School, 2010)
# The whole screen tested about 52,000 compounds, of which about 4,300 (8.3%) were called active. What follows is part of a selection rich in actives, with near analogues and random picks from the rest. Unmarked numbers belong to inactive results. Cut-off read from the data, not from the text of the source: active = survival mostly below about 52% (no sharp cut-off); inactive = mostly above about 56%.
# System: DeltatarO mutant
# Experiment: growth inhibition of S. aureus wild type versus tarO mutant, primary screen, teichoic acid synthesis inhibitors, RN4220, OD600 (AID 463173)
# Settings: OD600, 18 h, active compounds read low, screened at 18.75 µg/mL (by protocol)
row,Structure (SMILES),survival
1,CC(C)CN(CCNC(=O)CCN1N=C(c2ccccc2)CCC1=O)CC(C)C,84%
2,Cc1ccc(NC(=O)CN2C(=O)CCc3cc(S(=O)(=O)N4CCOCC4)ccc32)cc1F,47% (active)
3,Cc1ccccc1Nc1nnc(-c2ccc(C)c(S(=O)(=O)N3CCOCC3)c2)c2ccccc12,85%
4,O=C(Nc1ccc(F)cc1F)C1CCN(S(=O)(=O)c2ccc3[nH]c(=O)ccc3c2)CC1,83%
5,CCn1c(=O)c2sccc2n2c(CCC(=O)N3CCN(c4ccc(C(C)=O)cc4)CC3)nnc12,65%
6,Brc1ccc(-c2ccc(CNCCSc3nnnn3-c3ccccc3)o2)cc1,67%
7,COc1ccc(C(=O)c2cn(Cc3ccc(F)cc3)c3ccc(C)cc3c2=O)cc1,24% (active)
8,COc1ccc(Cl)cc1NC(=O)c1c(NCc2ccc(C)o2)sc2c1CCC(C)C2 (stereo unspecified),81%
9,CCS(=O)(=O)N1N=C(c2ccc(C)cc2)CC1c1cc2ccc(OC)cc2nc1Cl (stereo unspecified),44% (active)
10,CC(C)Oc1ccc(CNC(=O)c2cccc(NC(=O)N3CCSc4ncccc43)c2)cc1,88%
11,COCc1cc(C)nc2sc3c(=O)n(-c4cc(C)ccc4C)nnc3c12,87%
12,O=C(Cn1ncc2c(=O)oc3ccccc3c21)N1CCN(c2ccc(Cl)cc2)CC1,93%
13,CCCSc1nc(-c2ccc(OC)cc2)cc(-c2ccccc2OC)c1C#N,64%
14,COc1ccc(CNC(=O)CN2CCSc3ccccc32)c(OC)c1,120%
15,O=c1cc(-c2ccccc2)nc(SCc2nc(-c3ccc(C(F)(F)F)cc3)no2)[nH]1,188%
16,CSc1ccc(CCNC(=O)C2CCCN(S(=O)(=O)N(C)c3ccc(F)cc3)C2)cc1 (stereo unspecified),74%
17,Cc1cccc(Cn2c(COc3ccccc3)nc3ccccc32)c1,-2% (active)
18,CCN(CC)C(=O)N1CCN(C(=O)N(CC)CC)CC1,79%
19,Cc1ccc(C(=O)NCCC(C)C)cc1NC(=O)c1nsc2ccccc12,73%
20,COc1ccc(N(C)C(=O)c2cc3c(s2)-c2ccccc2OC3)cc1,-2% (active)
21,Cc1ccc(S(=O)(=O)Nc2cccc(-c3ccc(N4CCCCC4)nn3)c2)s1,76%

row,Structure (SMILES),survival
1,COc1ccc(C(=O)Nc2cccc(-c3cn4ccsc4n3)c2)c(OC)c1,70%
2,CCC(c1nnnn1CCOC)N1CCN(c2cccc(C(F)(F)F)c2)CC1 (stereo unspecified),107%
3,COc1ccc(CNC(=O)c2cnn3c(C)c(Cc4ccc(F)cc4)c(C)nc23)cc1,80%
4,Cc1ccccc1OCC(=O)Nc1sc2c(c1C(=O)OC(C)C)CCCC2,77%
5,O=C(CCn1cnc2ccccc2c1=O)NCc1ccccc1,109%
6,O=C(c1ccc(Cl)cc1)N1CCN(CCc2ccncc2)CC1,103%
7,CCOc1ccccc1CNC(=O)c1cccc(NC(=O)c2nsc3ccccc23)c1,88%
8,Cc1ccc(-c2ccc(=O)n(CC(=O)Nc3ccc(F)c(Cl)c3)n2)cc1C,82%
9,Cc1cccc(OC(=O)c2cc(-c3ccc4c(c3)OCCO4)on2)c1,-2% (active)
10,COC(=O)c1cc(NC(=O)Cn2ncc3c([nH]c4ccccc43)c2=O)cc(C(=O)OC)c1,66%
11,Cc1ccc(NS(=O)(=O)c2c(C(=O)N3CCCCCC3)c(C)n(C)c2C)cc1F,83%
12,CCc1cccc(NC(=O)c2c(C)oc3nc(C)nc(N4CCCC4)c23)c1,103%
13,COc1ccccc1CNC(=O)CSc1ncc2c(n1)-c1ccccc1N(Cc1ccc(C)cc1)S2(=O)=O,64%
14,COc1cc(NC(=O)CCCSc2nc(-c3ccco3)cc(C(F)(F)F)n2)cc(OC)c1OC,38% (active)
15,COc1cccc(C(=O)Nc2nnc(S(=O)(=O)N3CCCC3)s2)c1,33% (active)
16,CCOc1ccc(NC(=O)CC2C(=O)N(c3ccccc3)C(=O)N2Cc2ccc3c(c2)OCO3)cc1 (stereo unspecified),79%
17,CCC(Cc1ccccc1)NC(=O)CN1C(=O)COc2ccc(S(=O)(=O)N3CCCCCC3)cc21 (stereo unspecified),113%
18,COc1ccc(OC)c(CNc2ncnc3onc(C)c23)c1,129%
19,O=C(/C=C/c1ccco1)ON1C(=O)c2ccccc2C1=O,91%
20,CC(=O)c1cccc(NC(=O)C(CC(C)C)NS(=O)(=O)c2ccc3c(c2)CCN3C(C)=O)c1 (stereo unspecified),115%
21,CCCC(=O)Nc1nnc(SCc2cc(=O)n3ccccc3n2)s1,87%

row,Structure (SMILES),survival
1,Cc1cc2nn(-c3ccc(F)cc3)nc2cc1NC(=O)c1cccc2c(Cl)cccc12,59%
2,CCOC(=O)c1c(S(=O)(=O)N2CCCC(C(=O)N(C)Cc3ccccc3)C2)c(C)n(C)c1C (stereo unspecified),92%
3,CCc1nc(Nc2ccc(F)c(Cl)c2)c2c3c(sc2n1)CCCC3,-4% (active)
4,CCCCCCn1c(/C=C/c2ccccc2)nc2ccccc21,1% (active)
5,Cc1nc2nc(C)c(NS(=O)(=O)c3ccc(CC(C)C)cc3)c(=O)n2[nH]1,89%
6,Cc1ccc(NC(=O)C2CCCN(c3ncnc4c3nc3n4CCCCC3)C2)cc1F (stereo unspecified),92%
7,Cc1cccc(OCC(=O)N2CCC(c3nc4ccccc4o3)CC2)c1C,81%
8,O=C(/C=C\c1ccco1)Oc1cccc2cccnc12,2% (active)
9,Fc1cccc(Cl)c1CNCCSc1nnnn1-c1ccccc1,79%
10,CCc1ccccc1N(C)C(=O)Cn1cnc2sc(C)c(S(=O)(=O)N3CCC(C)CC3)c2c1=O,71%
11,O=C1CCc2cc(S(=O)(=O)NC(C(=O)Nc3ccc(F)cc3)c3ccccc3)ccc2N1 (stereo unspecified),100%
12,Cc1ccc(S(=O)(=O)Nc2ccc(-c3ccc(N4CCCCCC4)nn3)cc2)c(C)c1,70%
13,Cc1cccc(N2CCN(C(=O)c3nn(C)c4c3CS(=O)(=O)c3ccccc3-4)CC2)c1C,67%
14,CCC1CCCCN1C(=O)Cn1c(=O)n(CCCCCC(=O)NCc2ccccc2)c(=O)c2sccc21 (stereo unspecified),69%
15,CCCCCNc1nc2c(-c3ccccc3)nnn2c2ccccc12,80%
16,COC(=O)c1ccccc1NC(=O)CN1C(=O)COc2ccccc21,69%
17,COc1ccc(-c2cn3c(n2)sc2cc(C(=O)Nc4cccc(SC)c4)ccc23)cc1,59%
18,Cc1cc(C)cc(NS(=O)(=O)c2ccc3[nH]cc(C(=O)N4CCCCCC4)c(=O)c3c2)c1,85%
19,Cc1ccccc1C(=O)Nc1cccc(OCc2cc(=O)n3c(C)csc3n2)c1,96%
